PubChem BioAssay (NCI)
About 79,000 compounds went through this panel and 15% of them were active in at least one assay; those are over-represented in the sample as a whole. The source made the active and inactive calls. Rule as the data show it: active = growth inhibition above about 70%; inactive = the rest.

Legend:
[1] = NCI Yeast Anticancer Drug Screen. Data for the rad52 strain (AID 147);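 also: 0% = growth of vehicle-treated control cultures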; conditions: S. cerevisiae rad52 mutant growth inhibition, stronger effect = higher value
Method in brief: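 Screen used a yeast mutant impaired in DNA repair. After compound exposure, growth was measured. Values reflect inhibition compared with vehicle-treated cells.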

[2] = NCI Yeast Anticancer Drug Screen. Data for the wt1 strain (AID 149);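 also: 0% = growth of vehicle-treated wt1 cultures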; conditions: S. cerevisiae wt1 strain (SPY 50644) growth inhibition, stronger effect = higher value
Method in brief: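 Vehicle-normalised growth inhibition; strain wt1; compound exposure.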

[3] = NCI Yeast Anticancer Drug Screen. Data for the rad50EPP+ strain (AID 151);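 also: 0% = growth of vehicle-treated control cultures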; conditions: S. cerevisiae rad50 mutant strain, stronger effect = higher value
Method in brief: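 Exposing the rad50EPP+ strain to each compound, growth was compared with vehicle-only cultures to give inhibition.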

[4] = NCI Yeast Anticancer Drug Screen. Data for the mgt1 strain (AID 153); conditions: S. cerevisiae mgt1 mutant growth inhibition, stronger effect = higher value
Method in brief: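 Genetically defined yeast (mgt1) treated with compound; inhibition of growth expressed against vehicle-treated controls.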

[5] = NCI Yeast Anticancer Drug Screen. Data for the rad50 strain (AID 155);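 also: 0% = growth of vehicle-only cultures of the same strain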; conditions: S. cerevisiae rad50 strain growth inhibition, stronger effect = higher value
Method in brief: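 A DNA repair-deficient yeast mutant serves as the test organism; compound-induced growth inhibition is calculated against vehicle-treated cells.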

[6] = NCI Yeast Anticancer Drug Screen. Data for the mec2-1 strain (AID 157); conditions: S. cerevisiae mec2-1 strain, stronger effect = higher value
Method in brief: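 Readout is yeast growth inhibition, normalised to vehicle-treated controls, in the mec2-1 strain exposed to compound.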

[7] = NCI Yeast Anticancer Drug Screen. Data for the rad14 strain (AID 159);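 also: 0% = growth of vehicle-treated control cultures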; conditions: S. cerevisiae rad14 strain growth inhibition, stronger effect = higher value
Method in brief: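 Vehicle-treated cultures served as the baseline for growth inhibition of a DNA repair-mutant yeast strain exposed to each compound.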

[8] = NCI Yeast Anticancer Drug Screen. Data for the sgs1 mgt1 strain (AID 161);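 also: 0% = growth of cultures given vehicle only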; conditions: S. cerevisiae sgs1 mgt1 strain, stronger effect = higher value
Method in brief: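 Percent growth inhibition was derived by comparing compound-exposed mutant yeast with vehicle-exposed cultures. The strain carries alterations in DNA damage repair.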

[9] = NCI Yeast Anticancer Drug Screen. Data for the CLN2oe strain (AID 163);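 also: 0% = growth of vehicle-only control cultures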; conditions: S. cerevisiae CLN2oe strain, stronger effect = higher value
Method in brief: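 Values reflect how much compound exposure reduced yeast growth, referenced to vehicle-exposed cells. Assay organism is a strain with a defined genetic change affecting cell-cycle control.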

[10] = NCI Yeast Anticancer Drug Screen. Data for the cln2 rad14 strain (AID 165);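 also: 0% = growth equal to vehicle treated cultures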; conditions: S. cerevisiae cln2 rad14 strain, stronger effect = higher value
Method in brief: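 Relative to vehicle controls, growth inhibition of compound-treated cln2 rad14 yeast was recorded.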

[11] = NCI Yeast Anticancer Drug Screen. Data for the bub3 strain (AID 167); conditions: S. cerevisiae bub3 mutant strain, stronger effect = higher value
Method in brief: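 Inhibition values come from growth of compound-treated mutant yeast normalised to vehicle-treated controls.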

[12] = NCI Yeast Anticancer Drug Screen. Data for the wt2 strain (AID 169);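 also: 0% = growth of vehicle-treated yeast cultures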; conditions: S. cerevisiae wt2 strain growth inhibition, stronger effect = higher value
Method in brief: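 Values express reduction in yeast growth under compound treatment, referenced to vehicle-treated cells.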

[13] = NCI Yeast Anticancer Drug Screen. Data for the mlh1 strain (AID 171);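 also: 0% = growth of vehicle-treated control cultures of the same strain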; conditions: S. cerevisiae mlh1 strain growth inhibition, stronger effect = higher value
Method in brief: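 Steps: expose the defined-mutant yeast strain to compound; expose a parallel culture to vehicle; measure growth; express compound effect as inhibition relative to the vehicle culture.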

[14] = NCI Yeast Anticancer Drug Screen. Data for the sgs1 strain (AID 173);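 also: 0% = growth of vehicle-only control cultures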; conditions: S. cerevisiae sgs1 mutant, stronger effect = higher value
Method in brief: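 Treat defined-mutant yeast with compound; measure growth; calculate inhibition relative to vehicle-treated cells.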

[15] = NCI Yeast Anticancer Drug Screen. Data for the mlh1 rad18 strain (AID 175); conditions: S. cerevisiae mlh1 rad18 strain growth inhibition, stronger effect = higher value
Method in brief: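 Test agents were incubated with a yeast strain of defined genotype (DNA damage repair defect). Inhibition of growth was derived by comparison with vehicle-exposed cultures.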

[16] = NCI Yeast Anticancer Drug Screen. Data for the rad18 strain (AID 177); conditions: S. cerevisiae rad18 mutant growth inhibition, stronger effect = higher value
Method in brief: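 A genetically defined yeast mutant impaired in DNA damage repair was treated with test compounds, then its growth was measured against cultures receiving vehicle alone.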

[17] = at 5.0 µM (retest, dose inferred, filed as 0.5)
[18] = at 50.0 µM (retest, dose inferred, filed as 5.0)

Measured: growth inhibition

CN(C)C[C@H]1CC[C@@H](CN(C)C)C1=O
active: [3]; at 100.0 µM 84% | [5]; at 100.0 µM 78% | [6]; [18] 83% | [12]; at 100.0 µM 99% | [14]; at 100.0 µM 81% | [15]; at 50.0 µM 75% | [16]; at 100.0 µM 87%
inactive: [1]; at 1.2 µM 17% | [1]; at 3.7 µM 24% | [1]; at 11.0 µM 27% | [1]; at 33.0 µM 39% | [1]; at 100.0 µM 66% | [2]; at 1.2 µM 24% | [2]; at 3.7 µM 25% | [2]; at 11.0 µM 25% | [2]; at 33.0 µM 14% | [2]; at 100.0 µM 47% | [3]; at 1.2 µM 16% | [3]; at 3.7 µM 12% | [3]; at 11.0 µM 27% | [3]; at 33.0 µM 50% | [4]; at 1.2 µM 16% | [4]; at 3.7 µM 20% | [4]; at 11.0 µM 25% | [4]; at 33.0 µM 30% | [4]; at 100.0 µM 43% | [5]; at 1.2 µM 11% | [5]; at 3.7 µM 31% | [5]; [17] 5% | [5]; at 11.0 µM 22% | [5]; at 33.0 µM 37% | [5]; [18] 36% | [5]; at 50.0 µM 70% | [6]; at 1.2 µM 13% | [6]; at 3.7 µM 20% | [6]; [17] 9% | [6]; at 11.0 µM 16% | [6]; at 33.0 µM 28% | [6]; at 50.0 µM 57.3% | [6]; at 100.0 µM 49% | [7]; at 1.2 µM 16% | [7]; at 3.7 µM 20% | [7]; at 11.0 µM 21% | [7]; at 33.0 µM 30% | [7]; at 100.0 µM 52% | [8]; [17] 1% | [8]; [18] 18% | [8]; at 50.0 µM 38.4% | [9]; at 1.2 µM -4% | [9]; at 3.7 µM 0% | [9]; at 11.0 µM 9% | [9]; at 33.0 µM 29% | [9]; at 100.0 µM 64% | [10]; [17] 20% | [10]; [18] 14% | [10]; at 50.0 µM 23.9% | [11]; at 1.2 µM 17% | [11]; at 3.7 µM 12% | [11]; [17] 9% | [11]; at 11.0 µM 19% | [11]; at 33.0 µM 29% | [11]; [18] 47% | [11]; at 50.0 µM 34.5% | [11]; at 100.0 µM 63% | [12]; at 1.2 µM -46% | [12]; at 3.7 µM -45% | [12]; at 11.0 µM -40% | [12]; at 33.0 µM 7% | [13]; at 1.2 µM 18% | [13]; at 3.7 µM 32% | [13]; at 11.0 µM 24% | [13]; at 33.0 µM 36% | [13]; at 100.0 µM 29% | [14]; at 1.2 µM 15% | [14]; at 3.7 µM 26% | [14]; at 11.0 µM 30% | [14]; at 33.0 µM 44% | [15]; [17] 7% | [15]; [18] 54% | [16]; at 1.2 µM 21% | [16]; at 3.7 µM 21% | [16]; at 11.0 µM 22% | [16]; at 33.0 µM 36%
